Rows were chosen to be rich in hits. Some 10% of all compounds tested hit in one or more screens of this group.
GLS inh: glutaminase GLS (human) inhibition; O94925; GLS enzymatic activity, qHTS titration; Potency, µM (titrated, usually from 45.5 µM), inactives show at the top dose activity change, negative = inhibition, usual class: inhibitors; actives 0.21% (n = 410,000); AID 624170; note: % is set by controls: 0 for no effect and ±100 for the full control effect
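Enzyme dispensed in phosphate buffer (45 mM, pH 8.2, 0.02% Tween-20), compounds pinned in, then 1 mM L-glutamine solution and the glutamate oxidase–HRP–Amplex Red mix added; fluorescence read immediately and again after 30 min at room temperature.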
HP1b binding inh: blocks HP1-beta chromodomain binding to methylated histone tails; Potency, µM (top dose mostly 114 µM), inactives show top-dose activity change, negative = inhibition, most hits filed as inhibitors; actives 0.56% (n = 390,000); AlphaScreen HP1-beta / biotin-H3K9me3 peptide binding; AID 540317; P83916; note: nearly all actives have a fitted effect of over 70% in size
Target sequence (P83916 whole entry, looked up): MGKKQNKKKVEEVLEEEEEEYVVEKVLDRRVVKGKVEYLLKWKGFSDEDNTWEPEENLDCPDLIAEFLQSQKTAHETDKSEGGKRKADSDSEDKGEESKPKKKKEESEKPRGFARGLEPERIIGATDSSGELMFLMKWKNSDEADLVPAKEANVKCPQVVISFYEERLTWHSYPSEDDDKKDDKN
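AlphaScreen: HP1-beta (50 nM) preformed 30 min with biotin-H3(1-18)K9me3 peptide (50 nM) in PBS pH 7.4, 0.01% Tween-20. Compound added for 30 min at RT, then streptavidin donor/nickel chelate acceptor beads (10 ug/mL) for 30 min.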
BAZ2B inh: BAZ2B (human) inhibition; Q9UIF8; actives 4.4% (n = 360,000); Potency, µM (titrated, usually from 114 µM), inactives show top-dose activity change, negative = inhibition, actives largely listed as inhibitors; AID 504333; AlphaScreen BAZ2B-H3K14Ac peptide displacement; note: % is set by controls: 0 for no effect and ±100 for the full control effect; nearly all actives have a fitted effect of over 60% in size
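Protein-peptide AlphaScreen: BAZ2B 50 nM, b-H3K14Ac 50 nM, 1x PBS pH 7.4 + 0.01% Tween-20. Preincubation 30 min RT; cpd 30 min RT (top 110 uM); beads 20 min RT, light-protected.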
JMJD2A Tudor: blocks the human JMJD2A Tudor domain. O75164. AlphaScreen JMJD2A-Tudor / H3K4me3 peptide binding. Potency, µM (highest dose often 114 µM), without a hit: at the top dose activity change, negative = inhibition, usual class: inhibitors. actives 4.4% (n = 390,000); note: % is set by controls: 0 for no effect and ±100 for the full control effect; nearly all actives have a fitted effect of over 50% in size
G9a block: inhibitors of human histone lysine methyltransferase G9a | AID 504332 | actives 8.8% (n = 350,000) | G9a H3K9 monomethylation, AlphaScreen, 2 h | Potency, µM (titrated, usually from 102 µM), inactives show at the highest dose activity, negative = inhibition, hits mostly inhibitors | Q96KQ7; note: % is set by controls: 0 for no effect and ±100 for the full control effect; nearly all actives have a fitted effect of over 75% in size
Target sequence (Q96KQ7 913-1193 limits assumed): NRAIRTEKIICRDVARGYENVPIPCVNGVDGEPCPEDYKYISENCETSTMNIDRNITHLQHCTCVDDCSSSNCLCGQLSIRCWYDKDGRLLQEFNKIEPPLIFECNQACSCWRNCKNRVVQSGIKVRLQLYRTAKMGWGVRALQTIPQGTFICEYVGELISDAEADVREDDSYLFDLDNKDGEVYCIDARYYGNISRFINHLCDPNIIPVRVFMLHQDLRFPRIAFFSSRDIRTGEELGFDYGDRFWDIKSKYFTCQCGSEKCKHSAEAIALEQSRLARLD
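Step 1: enzyme (final 20 nM) with compound, 15 min RT. Step 2: substrate peptide 500 nM and SAM 20 uM, 2 h RT. Step 3: anti-H3K9me1 antibody and AlphaScreen beads, 10 min, then plate read.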
L3MBTL1 block: L3MBTL1 (human) inhibition | actives 0.66% (n = 230,000) | AlphaScreen L3MBTL1–H3K9me1 peptide binding | Potency, µM (titrated, usually from 57.1 µM), without a hit: at the highest dose activity, negative = inhibition, usual class: inhibitors; note: % is set by controls: 0 for no effect and ±100 for the full control effect; nearly all actives have a fitted effect of over 60% in size
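AlphaScreen proximity signal between nickel-chelate acceptor and streptavidin donor beads (final 10 ug/mL) reports binding of 50 nM L3MBTL1 to 75 nM biotin-H3 K9me1 peptide; complex incubated with compounds 30 min at room temperature; cefsulodin titration as control.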
Active calls of the source: *; [ ] = remark or other dose. Calls come from the whole dose curve; as a rule, active = well fitted curve in the direction sought with a large enough effect; inconclusive = small, poorly fitted or top-dose-only effect, or another doubt; inactive = no such curve, though single readings can be large; an effect the other way counts as inactive or inconclusive. Potency is the fitted concentration of half-maximal effect.

Screening CCOC(=O)c1ccc(NC(=O)CCc2c(C)nc3nc[nH]n3c2=O)cc1 returned GLS inh 3%, HP1b binding inh 28%, BAZ2B inh 56µM*, JMJD2A Tudor -10% and G9a block -6%[59 µM].
For COc1cc(C(=S)N2CCOCC2)ccc1OS(=O)(=O)c1ccc(Cl)cc1 the results were GLS inh -2%, HP1b binding inh 32%, BAZ2B inh -22%, JMJD2A Tudor -14%, G9a block 35µM* and L3MBTL1 block -5%.
Screening Nc1c(-c2ccccc2)nc(Cl)nc1-c1ccccc1 returned GLS inh 2%, HP1b binding inh 96%, BAZ2B inh 39%, JMJD2A Tudor 32%[57.1 µM], G9a block 10%[59 µM] and L3MBTL1 block 24%.
Screening CCCS(=O)(=O)N1CCN(Cc2ccncc2)CC1 returned GLS inh -7%, HP1b binding inh inconclusive, BAZ2B inh 35µM*, JMJD2A Tudor 20µM* and G9a block inconclusive.
For COc1ccc(NC(=O)c2ccco2)cc1NC(=O)c1cccc(C)c1OC the results were GLS inh 5%, HP1b binding inh -9%, BAZ2B inh inconclusive, JMJD2A Tudor 20µM* and G9a block 0%[59 µM].
CC(/C=N/n1c(-c2ccco2)n[nH]c1=S)=C\c1ccco1 was read as GLS inh -11%, HP1b binding inh inconclusive, BAZ2B inh inconclusive, JMJD2A Tudor 45µM*, G9a block 1.4µM* and L3MBTL1 block -21%.
Screening CCc1ccccc1NNC(=O)CCc1ccccc1 returned GLS inh inconclusive, HP1b binding inh 19%, BAZ2B inh -3%, JMJD2A Tudor -7%, G9a block 28µM* and L3MBTL1 block 6%.
Screening Cc1cccc(-c2nc(CSc3nncn4c3cc3oc(C)cc34)c(C)o2)c1 returned GLS inh -6%, HP1b binding inh 40%, BAZ2B inh -29%, JMJD2A Tudor -19% and G9a block -4%[59 µM].
For Cc1cccc(NC(=O)c2ccc(CN3CC(=O)N4CCCCC4C3=O)cc2)c1C (stereo not given) the results were GLS inh -11%, HP1b binding inh 15%, BAZ2B inh 1%, JMJD2A Tudor -12% and G9a block 2%[59 µM].
For O=C(c1cccc(F)c1)N1CCC2(CCN(Cc3ccccc3)CC2)CC1 the results were G9a block 5%[12.7 µM].
`C#CCOCCOCCOCCNc1nc(N2CCN(C(=O)[C@H](Cc3cc4ccccc4[nH]3)n3cc([C@@H](N)CC(C)C)nn3)CC2)nc(N2CCN(C(=O)[C@H](Cc3cc4ccccc4[nH]3)n3cc([C@@H](N)CC(C)C)nn3)CC2)n1` gave GLS inh 1%, HP1b binding inh inconclusive, BAZ2B inh 45µM*, JMJD2A Tudor 45µM*, G9a block inconclusive and L3MBTL1 block inconclusive.
COc1ccccc1N1CCN(S(=O)(=O)c2c(C)nc3sccn3c2=O)CC1 was read as GLS inh -6%, HP1b binding inh 9%, BAZ2B inh -11%, JMJD2A Tudor -8% and G9a block 2%[59 µM].
For CCOc1cc(N2CCOCC2)c(OCC)cc1NC(=O)c1ccc(NC(C)=O)cc1 the results were GLS inh 4%, HP1b binding inh -9%, BAZ2B inh -30%, JMJD2A Tudor -30%, G9a block -27% and L3MBTL1 block -3%.
Screening Cc1ccc(NC(=O)C(Cc2ccccc2)N2Cc3ccccc3C2=O)cc1Cl (stereo not given) returned GLS inh 5%, HP1b binding inh 27%, BAZ2B inh 0%, JMJD2A Tudor -30% and G9a block -13%[59 µM].
For COc1ccc(NC(=S)N/N=C/c2cccn2Cc2ccc(F)cc2Cl)cc1 the results were GLS inh inconclusive, HP1b binding inh inconclusive, BAZ2B inh 18µM*, JMJD2A Tudor 28µM* and G9a block 22µM*.
For COc1cc(OC)c(CN2CCN(c3ccc(F)cc3)CC2)cc1Br the results were GLS inh 15%, HP1b binding inh -63%, BAZ2B inh 50µM*, JMJD2A Tudor 2.5µM*, G9a block 35µM* and L3MBTL1 block -7%.
For CC1CCc2c(sc(NC(=O)Cn3nnc(-c4ccc(C(F)(F)F)cc4)n3)c2C#N)C1 (stereo not given) the results were GLS inh 3%, HP1b binding inh 4%, BAZ2B inh -38%, JMJD2A Tudor inconclusive and G9a block -19%[59 µM].
CCOc1ccccc1NC(=O)N1c2ccccc2Sc2ccccc21 was read as GLS inh 5%, HP1b binding inh 30%, BAZ2B inh 4%, JMJD2A Tudor 2% and G9a block 13%[59 µM].
Screening Cc1cccc(C(=O)NCC(c2ccc3c(c2)OCO3)N2CCOCC2)c1 (stereo not given) returned GLS inh -2%, HP1b binding inh 23%[57 µM], BAZ2B inh 2%, JMJD2A Tudor -12% and G9a block 11%[59 µM].
For Cc1cc(=O)[nH]c(N/N=C/C(C)c2ccccc2)n1 (stereo not given) the results were GLS inh 4%, HP1b binding inh -4%, BAZ2B inh -27%, JMJD2A Tudor 1.1µM*, G9a block 16µM* and L3MBTL1 block -1%.
`Cc1c(C)n(C)c2ccc(C(=O)NCCCN3CCN(c4ccc(F)cc4)CC3)cc12` gave GLS inh -4%, HP1b binding inh inconclusive, BAZ2B inh 35µM*, JMJD2A Tudor 56µM* and G9a block 40µM*.
Screening COc1ccccc1OCCOCCOc1ccccc1Cl returned GLS inh 4%, HP1b binding inh 124%, BAZ2B inh 79%, JMJD2A Tudor 58%, G9a block 49%[59 µM] and L3MBTL1 block 31%.
O=C(COc1ccccc1Cl)OCc1cc(=O)n2nc(C3CC3)sc2n1 was read as GLS inh 9%, HP1b binding inh 24%, BAZ2B inh -3%, JMJD2A Tudor 3% and G9a block 4%[59 µM].
For CCOC(=O)Cn1nc(-c2ccccc2)nc1-c1ccccc1 the results were GLS inh 1%, HP1b binding inh 73%, BAZ2B inh 6%, JMJD2A Tudor 5.6µM*, G9a block 28%[59 µM] and L3MBTL1 block 1%.
For Fc1ccc(CSc2nc3ncccc3[nH]2)cc1 the results were GLS inh 11%, HP1b binding inh -12%, BAZ2B inh -4%, JMJD2A Tudor -4%, G9a block 50µM* and L3MBTL1 block -3%.
Screening COc1ccc(O[C@H]2C=C[C@@H](c3ccccc3)O[C@@H]2COC(=O)CC/C(C)=N/O[C@@H](C)c2cn([C@H](CO)Cc3ccccc3)nn2)cc1 returned BAZ2B inh inconclusive, G9a block 79µM* and L3MBTL1 block -3%.
O=C(Nc1ccccc1)Nc1ccc2ocnc2c1 was read as GLS inh 20µM*, HP1b binding inh -3%, BAZ2B inh -15%, JMJD2A Tudor inconclusive, G9a block 2% and L3MBTL1 block 8%.
NC(=S)N/N=C/c1ccc(C(F)(F)F)cc1 was read as GLS inh 14%, HP1b binding inh 23%, BAZ2B inh -20%, JMJD2A Tudor -23%, G9a block 8%[59 µM] and L3MBTL1 block -6%.
